Some of the results follow. Values without a mark were called inactive. Activity calls are given as the source filed them.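 The calls were made as follows: active = average inhibition over replicates above about 50%, so the earlier screening hit is confirmed (limit read from the data); inactive = the rest, counted as false positives.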

A word on the inhibition: it is how much of the control response was suppressed.

Chain of Ubiquitin carboxyl-terminal hydrolase isozyme L5 (Homo sapiens) (Q9Y5K5 whole entry, looked up): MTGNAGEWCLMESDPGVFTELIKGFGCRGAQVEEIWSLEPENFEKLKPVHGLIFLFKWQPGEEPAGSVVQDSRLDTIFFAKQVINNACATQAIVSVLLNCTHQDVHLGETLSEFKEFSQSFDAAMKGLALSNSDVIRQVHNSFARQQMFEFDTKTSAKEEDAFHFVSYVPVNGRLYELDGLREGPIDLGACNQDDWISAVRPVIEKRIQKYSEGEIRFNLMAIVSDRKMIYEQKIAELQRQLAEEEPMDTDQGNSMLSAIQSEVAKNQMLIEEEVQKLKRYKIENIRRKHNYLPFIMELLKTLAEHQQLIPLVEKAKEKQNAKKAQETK

This assay addresses Ubiquitin carboxyl-terminal hydrolase isozyme L5 (Homo sapiens) (UniProt Q9Y5K5). Nature of the assay: proteasome-bound UCH37 Ub-AMC cleavage inhibition – biochemical, Ub-AMC cleavage rate, fluorescence, confirmation (AID 624100).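 Also: based on cleavage rate fitted by regression over a 30 min kinetic read; 0% = proteasome plus Ub-AMC and 100% = Ub-AMC without proteasome.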 Particulars: at 20 µM, hits give high values.
For the compound `N#C/C(=C/c1ccc(N2CCOCC2)o1)C(=O)N1CCOCC1`, the inhibition is 29.8%. For the compound `COC1=C(N2CCOCC2)C(=O)c2ccccc2C1=O`, the inhibition is 12.6%. Then `COc1ccc(S(=O)(=O)/N=C2\C=C(NS(=O)(=O)c3ccccc3)C(=O)c3ccccc32)cc1`, with 83.7% (active); and `CC(C)NC(=O)/C(C#N)=C\c1ccc(N(C)C)c(Br)c1`, with 9.32%; and `CCN(CC)CCCC(C)n1c2nc(=O)[nH]c(=O)c-2nc2cc(Cl)ccc21` (stereo unspecified), with 85.1% (active). Turning to `COc1cc(NC(=O)COC(=O)c2ccc([N+](=O)[O-])s2)cc(OC)c1OC`, the inhibition was 14.6%.

For the compound `O=C1C(Cl)=C(Oc2ccccc2)C(=O)c2ccccc21`, the inhibition was 95.2% (active). For the compound `O=C(/C=C/c1ccccc1)c1ccoc1`, the inhibition is 8.47%. For `O=C(OCC(=O)N1CCN(c2ccccc2)CC1)c1ccc([N+](=O)[O-])s1`, the inhibition is 22.8%. On to `COc1ccc(Cn2nnc3c(=O)[nH]c(C4CCN(C(=O)c5ccccc5Cl)CC4)nc32)cc1`, for which the inhibition is 17.8%. With `CCOC(=O)c1c(C)[nH]c2c1-c1ccccc1C(=O)C2=O`, the inhibition was 90.1% (active).
